Rows were chosen to be rich in hits. Some 2.8% of all compounds tested hit in one or more screens of this group.
CF NFkB inh – blocks PAF-induced NF-kB reporter in cystic fibrosis cells; KKLEB NF-kB-GFP reporter, GFP fluorescence overnight; inhibition, % at 5 µM; actives 0.86% (n = 360,000); AID 588850;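 active = at least 50% inhibition at 5 µM, scaled per plate between neutral and stimulator controls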;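 note: PAF is a Pseudomonas aeruginosa culture filtrate used as stimulus; plate controls were PAF-stimulated DMSO wells for no effect and unstimulated DMSO wells for full effect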
HIF-2a inh – HIF-2a inhibition. 786-0 RCC cells HIF-2a reporter, luciferase luminescence, overnight. inhibition, % at 18.8 µM. actives 0.72% (n = 360,000);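 active = inhibition of the luminescence signal of 40% or more relative to plate controls, in a single-dose primary screen at 18.75 µM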
Shn3 3UTR inh – Schnurri-3 reporter inhibition in Clone20 osteoblasts. inhibition, % at 12.5 µM. AID 588674. actives 0.52% (n = 360,000). Clone20 osteoblast Shn3 3'UTR firefly luciferase, 24 h;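 active = mean inhibition of at least 75% with every replicate also reaching 75%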;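 note: 0% = median of neutral control wells and 100% = pilot-screen positive control compound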
KKLEB tox – reduces viability of KKLEB cystic fibrosis airway cells | activity change (cytotoxicity), % at 5 µM | AID 602141 | actives 0.36% (n = 360,000) | KKLEB CF airway cells viability, ATPlite luminescence, overnight; active compounds read low; cells stimulated with P. aeruginosa culture filtrate;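 active = corrected activity change at or below -50% at 5 µM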
TRPM1 prom inh – reduces MITF-dependent TRPM1 promoter luciferase signal; SK-MEL-5 TRPM1 promoter luciferase, 24 h; inhibition, % at 12.5 µM; actives 0.83% (n = 330,000); AID 488899;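 active = mean inhibition across replicates of 60% or more, whatever share of single replicates reaches that level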
Peg3 promoter – reduces Peg3 promoter-driven luciferase expression in HeLa. HeLa PEG-Prom luciferase reporter, luminescence, overnight. inhibition, % at 20 µM. actives 1.7% (n = 360,000);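 active = inhibition of at least 50% at 20 µM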
* = called active by the depositor; . = no result shown.

SMILES	CF NFkB inh	HIF-2a inh	Shn3 3UTR inh	KKLEB tox	TRPM1 prom inh	Peg3 promoter
COc1cccc(-c2nnc(SC(C(=O)c3c[nH]c4ccccc34)c3ccccc3)n2C)c1 (configuration not stated)	10	24	1	-13	8	53*
C=CCn1cc(-c2ccccc2)cc(C#N)c1=O	8	12	-9	-96*	-18	1
COc1ccc(C(CCN2CCCC(C)C2)c2c(OC)cc(OC)c3c(C)cc(=O)oc23)cc1 (configuration not stated)	-19	-2	-14	-24	-5	-24
Cc1ccccc1CNC(=O)CCNS(=O)(=O)c1ccc(OC(F)(F)F)cc1	-3	-25	1	0	6	-15
CN(C(=O)CS(=O)(=O)c1cn(CC(=O)N2CCCCC2)c2ccccc12)c1ccccc1	-7	13	4	-1	-7	4
CCc1nc(Nc2cccc(O)c2)c2oc3ccccc3c2n1	12	10	-2	5	-7	57*
C=C(C)[C@@H]1CC=C(CN2CCN(Cc3ccccc3)CC2)CC1	-10	-1	-7	4	-10	2
O=C(CCc1nnc(Cc2ccc(-c3ccccc3)cc2)o1)NCCc1ccccn1	7	-21	-7	5	-8	-3
O=C(CCCN1C(=O)C(=Cc2ccc3c(c2)OCO3)SC1=S)Nc1ccc(C(=O)O)c(O)c1	-30	51*	-1	10	.	-5
COc1ccc(OC)c(/C=C/C(=O)c2ccc3c(c2)OCCO3)c1	-1	-72	-51	-33	-9	-49
CCCCCCN1C[C@H](n2cc(COC(=O)c3ccccc3)nn2)[C@@H](O)C[C@@H]1c1ccc(C)cc1	45	10	22	-10	.	28
C(#Cc1ccccc1)C[N+]1(CC#Cc2ccccc2)CCCCC1	4	9	86*	-9	44	14
O=[N+]([O-])c1ccc(S(=O)(=O)N2CCC3(CC2)OCCN3S(=O)(=O)c2cccs2)cc1	4	10	19	-5	14	9
Cc1ccc(F)cc1NC(=O)CN1C(=O)NC2(CCCc3ccccc32)C1=O (configuration not stated)	-15	6	-4	-7	1	0
CSc1ccc(COC(=O)c2cc([N+](=O)[O-])ccc2N2CCOCC2)cc1	35	39	36	-24	67*	-10
COC(c1ccc(Cl)cc1)(c1ccc(Cl)cc1)C(Oc1nc(C)cc(C)n1)C(=O)O (configuration not stated)	12	23	7	-6	11	8
COc1ccc(/C=C2\SC(=N)N(c3nccs3)C2=O)cc1OC	14	-37	9	-9	-2	-13
COc1cc(NC(=O)COc2cc(O)c3c(c2)OC(C)(C)CC3=O)cc(OC)c1OC	3	-74	86*	-4	72*	16
COc1ccc(CN([C@H](CO)CC(C)C)S(=O)(=O)N(Cc2ccccc2)[C@H](CO)CC(C)C)cc1	28	7	26	-17	1	83*
COc1ccc(/C=C/C(=O)NCC(=O)N=Nc2c(O)[nH]c3ccc([N+](=O)[O-])cc23)cc1	78*	4	9	-45	6	42
O=C(CCCNC(=O)c1ccc(Cl)cc1)OCc1cccc(Br)c1	-1	-7	-2	-2	7	15
O=C(CNC(=O)c1nn(Cc2ccccc2)c(=O)c2ccccc12)Nc1ccc(F)c(F)c1F	47	-8	8	-56*	4	2
COc1ccc(CC2C(=O)NC(C)C(=O)N(C)C3Cc4ccc(cc4)Oc4cc(ccc4O)CC(C(=O)NC(C)C(=O)NC(C)C(=O)N2C)N(C)C3=O)cc1 (configuration not stated)	88*	82*	95*	-45	98*	97*
COc1cc(C)ccc1OCc1cc(C(=O)N(Cc2c(C)nn(C)c2C)C2CC2)no1	-4	-172	-27	-7	-55	-272
Cc1ccc(CNC(=O)C(c2ccccc2)c2ccccc2)cc1	-1	29	28	4	-4	5
COc1ccc(/C=C2/Sc3ccc(C(=O)NCCCN4CCOCC4)cc3NC2=O)cc1OC	-5	23	6	-6	7	88*
CCn1c(SCC(=O)Nc2nc(-c3ccc(C)cc3)cs2)nnc1-c1ccccc1	-10	-39	-14	2	5	-12
O=C1C=CC(=O)N1c1ccc(OC(F)F)cc1	10	50*	91*	-6	35	104*

Screening data deposited in PubChem by several laboratories.
